Source: the supplement of paper PMC4466140

Tests used:
Assay in all cases: SPOT peptide array binding signal intensity (averaged, normalized) (arbitrary units (background-subtracted, floor 0; scale differs between SH3 domains)); higher = stronger binding of the SH3 domain to the peptide
[1] = target: AgAbp1
Experimental: (§1)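 GST-tagged SH3 domains from S. cerevisiae (Sc), A. gossypii (Ag), C. albicans (Ca) and S. pombe (Sp) were incubated at 10 ug/ml overnight at 4 C on cellulose SPOT membranes carrying 292 synthetic 15-mer peptides mined from the S. cerevisiae proteome (cysteines replaced by serines). Binding was detected with anti-GST antibody, HRP secondary and chemiluminescence, quantified with Genespotter, and reported as normalized spot intensities averaged over biological replicates.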

[2] = target: AgBbc1
Experimental: as §1

[3] = target: AgBem1-D1
Experimental: as §1

[4] = target: AgBzz1-D1
Experimental: as §1

[5] = target: AgBzz1-D2
Experimental: as §1

[6] = target: AgCyk3
Experimental: as §1

[7] = target: AgFus1
Experimental: as §1

[8] = target: AgHof1
Experimental: as §1

[9] = target: AgHse1
Experimental: as §1

[10] = target: AgLsb1
Experimental: as §1

[11] = target: AgLsb4
Experimental: as §1

[12] = target: AgMyo5
Experimental: as §1

[13] = target: AgNbp2
Experimental: as §1

[14] = target: AgRvs167
Experimental: as §1

[15] = target: AgSho1
Experimental: as §1

[16] = target: AgSla1-D1-D2
Experimental: as §1

[17] = target: AgSla1-D3
Experimental: as §1

[18] = target: CaAbp1-D1
Experimental: as §1

[19] = target: CaAbp1-D2
Experimental: as §1

[20] = target: CaBbc1
Experimental: as §1

[21] = target: CaBem1-D1
Experimental: as §1

[22] = target: CaBzz1-D1
Experimental: as §1

[23] = target: CaBzz1-D2
Experimental: as §1

[24] = target: CaCyk3
Experimental: as §1

[25] = target: CaFus1
Experimental: as §1

[26] = target: CaHof1
Experimental: as §1

[27] = target: CaHse1
Experimental: as §1

[28] = target: CaLsb1
Experimental: as §1

[29] = target: CaLsb4
Experimental: as §1

[30] = target: CaMyo5
Experimental: as §1

[31] = target: CaNbp2
Experimental: as §1

[32] = target: CaRvs167
Experimental: as §1

[33] = target: CaRvs167-3
Experimental: as §1

[34] = target: CaSho1
Experimental: as §1

[35] = target: CaSla1-D1-D2
Experimental: as §1

[36] = target: CaSla1-D3
Experimental: as §1

[37] = target: ScAbp1
Experimental: as §1

[38] = target: ScBbc1
Experimental: as §1

[39] = target: ScBem1-D1
Experimental: as §1

[40] = target: ScBzz1-D1
Experimental: as §1

[41] = target: ScBzz1-D2
Experimental: as §1

[42] = target: ScCyk3
Experimental: as §1

[43] = target: ScFus1
Experimental: as §1

[44] = target: ScHof1
Experimental: as §1

[45] = target: ScHse1
Experimental: as §1

[46] = target: ScLsb1
Experimental: as §1

[47] = target: ScLsb2
Experimental: as §1

[48] = target: ScLsb3
Experimental: as §1

[49] = target: ScLsb4
Experimental: as §1

[50] = target: ScMyo3
Experimental: as §1

[51] = target: ScMyo5
Experimental: as §1

[52] = target: ScNbp2
Experimental: as §1

[53] = target: ScPex13
Experimental: as §1

[54] = target: ScRvs167
Experimental: as §1

[55] = target: ScSho1
Experimental: as §1

[56] = target: ScSla1-D1-D2
Experimental: as §1

[57] = target: ScSla1-D3
Experimental: as §1

[58] = target: SpAbp1-D1
Experimental: as §1

[59] = target: SpBbc1
Experimental: as §1

[60] = target: SpBzz1-D1
Experimental: as §1

[61] = target: SpBzz1-D2
Experimental: as §1

[62] = target: SpCyk3
Experimental: as §1

[63] = target: SpHof1
Experimental: as §1

[64] = target: SpHof1-2
Experimental: as §1

[65] = target: SpHof1-3
Experimental: as §1

[66] = target: SpHse1
Experimental: as §1

[67] = target: SpLsb1
Experimental: as §1

[68] = target: SpLsb4
Experimental: as §1

[69] = target: SpMyo1
Experimental: as §1

[70] = target: SpNbp2
Experimental: as §1

[71] = target: SpPex13
Experimental: as §1

[72] = target: SpRvs167
Experimental: as §1

[73] = target: SpSla1-D1-D2
Experimental: as §1

[74] = target: SpSla1-D3
Experimental: as §1

B1: unnamed (peptide)
chain: LASNSPPVYPKRIRH
SPOT peptide array binding signal intensity [1]: 45 | SPOT peptide array binding signal intensity [2]: 18.2 | SPOT peptide array binding signal intensity [3]: ≤ 0 | SPOT peptide array binding signal intensity [4]: 59 | SPOT peptide array binding signal intensity [5]: 6 | SPOT peptide array binding signal intensity [6]: ≤ 0 | SPOT peptide array binding signal intensity [7]: ≤ 0 | SPOT peptide array binding signal intensity [8]: ≤ 0 | SPOT peptide array binding signal intensity [9]: 3.5 | SPOT peptide array binding signal intensity [10]: 2.5 | SPOT peptide array binding signal intensity [11]: 196 | SPOT peptide array binding signal intensity [12]: ≤ 0 | SPOT peptide array binding signal intensity [13]: ≤ 0 | SPOT peptide array binding signal intensity [14]: 4.17 | SPOT peptide array binding signal intensity [15]: ≤ 0 | SPOT peptide array binding signal intensity [16]: 2 | SPOT peptide array binding signal intensity [17]: ≤ 0 | SPOT peptide array binding signal intensity [18]: 93 | SPOT peptide array binding signal intensity [19]: 47.5 | SPOT peptide array binding signal intensity [20]: 400 | SPOT peptide array binding signal intensity [21]: 6 | SPOT peptide array binding signal intensity [22]: 165 | SPOT peptide array binding signal intensity [23]: 44.8 | SPOT peptide array binding signal intensity [24]: ≤ 0 | SPOT peptide array binding signal intensity [25]: ≤ 0 | SPOT peptide array binding signal intensity [26]: 0.25 | SPOT peptide array binding signal intensity [27]: ≤ 0 | SPOT peptide array binding signal intensity [28]: ≤ 0 | SPOT peptide array binding signal intensity [29]: 771 | SPOT peptide array binding signal intensity [30]: ≤ 0 | SPOT peptide array binding signal intensity [31]: ≤ 0 | SPOT peptide array binding signal intensity [32]: 4.17 | SPOT peptide array binding signal intensity [33]: 2.25 | SPOT peptide array binding signal intensity [34]: 3 | SPOT peptide array binding signal intensity [35]: 56 | SPOT peptide array binding signal intensity [36]: ≤ 0 | SPOT peptide array binding signal intensity [37]: 39.5 | SPOT peptide array binding signal intensity [38]: 16.8 | SPOT peptide array binding signal intensity [39]: ≤ 0 | SPOT peptide array binding signal intensity [40]: ≤ 0 | SPOT peptide array binding signal intensity [41]: 19 | SPOT peptide array binding signal intensity [42]: 1 | SPOT peptide array binding signal intensity [43]: ≤ 0 | SPOT peptide array binding signal intensity [44]: 0.75 | SPOT peptide array binding signal intensity [45]: ≤ 0 | SPOT peptide array binding signal intensity [46]: 46.5 | SPOT peptide array binding signal intensity [47]: 10 | SPOT peptide array binding signal intensity [48]: 1560 | SPOT peptide array binding signal intensity [49]: 45.5 | SPOT peptide array binding signal intensity [50]: ≤ 0 | SPOT peptide array binding signal intensity [51]: ≤ 0 | SPOT peptide array binding signal intensity [52]: ≤ 0 | SPOT peptide array binding signal intensity [53]: 56.5 | SPOT peptide array binding signal intensity [54]: 7.67 | SPOT peptide array binding signal intensity [55]: 27.5 | SPOT peptide array binding signal intensity [56]: 11 | SPOT peptide array binding signal intensity [57]: ≤ 0 | SPOT peptide array binding signal intensity [58]: 18.5 | SPOT peptide array binding signal intensity [59]: ≤ 0 | SPOT peptide array binding signal intensity [60]: 248 | SPOT peptide array binding signal intensity [61]: ≤ 0 | SPOT peptide array binding signal intensity [62]: ≤ 0 | SPOT peptide array binding signal intensity [63]: 1.5 | SPOT peptide array binding signal intensity [64]: 1 | SPOT peptide array binding signal intensity [65]: 2.75 | SPOT peptide array binding signal intensity [66]: ≤ 0 | SPOT peptide array binding signal intensity [67]: 257 | SPOT peptide array binding signal intensity [68]: 1810 | SPOT peptide array binding signal intensity [69]: ≤ 0 | SPOT peptide array binding signal intensity [70]: 0.5 | SPOT peptide array binding signal intensity [71]: ≤ 0 | SPOT peptide array binding signal intensity [72]: 3.5 | SPOT peptide array binding signal intensity [73]: ≤ 0 | SPOT peptide array binding signal intensity [74]: ≤ 0
